Source: PubChem BioAssay
Rows were chosen to be rich in hits. Some 5.9% of all compounds tested hit in one or more screens of this group.
AHR act: human AHR activation | AHR-responsive luciferase reporter cells, luminescence | activation, % at 5 µM | actives 2.5% (n = 320,000) | AID 2796; in the data active = activation above about 47%;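 also: 0% = vehicle wells and 100% = reference agonist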
HSF1 inh: HSF1 inhibition | NIH3T3-HGL HSE-luciferase, MG132-induced, luminescence 8 h; stronger effect = lower value | activity change, negative = inhibition, % at 7.5 µM (by protocol) | actives 0.77% (n = 300,000);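 active = more than half of replicate wells show activity change below -50%, luminescence cut by over half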;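 also: luciferase reports HSF-1 transcriptional activity via heat shock element; 0% = median of DMSO wells and -100% = zero luminescence signal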
DAX1 inh: inhibits human nuclear receptor DAX1 | P51843 | inhibition, % at 6.75 µM | actives 0.99% (n = 340,000) | HEK293 Gal4-DAX1 luciferase reporter, luminescence;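 active = inhibition above the mean over all tested compounds plus 3 SD, cut at about 4.2% in these data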;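 also: 0% = DAX1-transfected cells with DMSO and 100% = empty-vector control cells with DMSO; inhibition shows as a rise in luminescence from relieved DAX1 repression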
Target sequence (P51843 207-470 limits assumed): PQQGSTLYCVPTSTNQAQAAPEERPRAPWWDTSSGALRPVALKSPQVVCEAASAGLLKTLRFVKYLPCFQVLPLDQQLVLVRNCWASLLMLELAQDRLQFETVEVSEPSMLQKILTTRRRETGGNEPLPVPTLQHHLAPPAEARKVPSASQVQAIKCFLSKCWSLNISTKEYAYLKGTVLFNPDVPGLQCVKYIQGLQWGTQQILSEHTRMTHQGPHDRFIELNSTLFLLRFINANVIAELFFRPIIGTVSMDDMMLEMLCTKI
HSF1 activator: increases HSF-1 driven luciferase reporter signal; NIH3T3-HGL HSF-1 luciferase reporter, MG132, 8 h; 100% = twice DMSO control signal; activation, % at 9 µM; actives 1.7% (n = 300,000);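 active = mean replicate activation of at least 50% with a set share of replicates each reaching 50%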;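 also: 0% = median of the neutral control wells and 100% = twice that signal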
GAA850 FXN act: frataxin GAA850 promoter activation | HEK293 lucGAA850 FXN promoter luciferase reporter, 24 h; percent of 10 µM SAHA response | activation, % at 6 µM | actives 0.56% (n = 360,000) | AID 540364;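 active = activation above the average of all compounds screened plus 3 SD, cutoff fixed separately per campaign, cut at about 7.5% in these data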;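 also: 0% = DMSO wells and 100% = 10 µM SAHA wells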
HSP90 refold inh: inhibitors of HSP90 luciferase refolding in rabbit reticulocyte lysate | luciferase refolding luminescence, 3 h | inhibition, % at 5.6 µM | actives 0.91% (n = 290,000) | AID 1789;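 active = inhibition above the screen-wide mean plus 3 SD, computed separately per campaign, cut at about 16% in these data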;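 also: 0% = DMSO wells and 100% = 60 µM geldanamycin wells; inhibitors lower the luminescence because luciferase stays unfolded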
Numbers without * were called inactive; ? = inconclusive; · = no result shown.

SMILES	AHR act	HSF1 inh	DAX1 inh	HSF1 activator	GAA850 FXN act	HSP90 refold inh
Cc1cc(C(=O)NCCCn2ccnc2)sc1-c1ccccc1	70*	3	-1	18	3	1
Cc1cccc(-[n+]2c(C)cc(C)c3c(=O)[nH]c(=O)[nH]c32)c1	10	14	-1	63*	-2	-4
Cc1nnc(NC(=O)c2cccc(S(=O)(=O)N(C)c3cccc(Cl)c3)c2)s1	1	·	1	·	-1	·
CN1c2ccccc2C(O)=C(C(=S)Nc2ccc(Cl)cc2)S1(=O)=O	12	27	-1	60*	0	6
Cc1ccc(Cn2nc(C)c(C(=O)NCC(c3ccc(F)cc3)N3CCOCC3)c2Cl)cc1 (stereo not given)	0	·	-1	·	0	·
CCc1ccccc1NC(=O)c1cc2sccc2n1C	64*	3	1	5	3	1
c1ccc(-c2noc(-c3cccc4ccccc34)n2)cc1	51*	30	3	?	3	3
CCC(=O)Nc1cc(SCCO)cc([N+](=O)[O-])c1	5	2	-1	-3	1	5
COc1cc(OC)c(C(=O)Nc2ccc3ccccc3c2)cc1OC	28	23	5.2*	35	1	-2
COc1ccc(C(=O)COC(=O)c2cccnc2SC)cc1	0	57	3	68*	0	-1
S=C(Nc1ccc2nsnc2c1)N1CCCCCC1	1	41	1	62*	5	-1
CCN(Cc1cc2cc(C)ccc2[nH]c1=O)C(=O)c1cccc([N+](=O)[O-])c1	13	11	0	36	2	-1
CCOC(=O)c1ccccc1NC(=O)CN1C(=O)c2ccccc2S1(=O)=O	0	-3	-1	10	1	-6
COC(=O)C1CN(C(=O)C(C)Oc2ccc(F)cc2)c2ccccc2O1 (stereo not given)	6	8	0	13	0	3
O=C1NC[C@H](c2ccccc2)N(CCC23CC4CC(CC(C4)C2)C3)C1=O	-1	-6	0	-11	4	·
O=C(COC(=O)c1cccc(F)c1)NC(=O)NCc1ccccc1	-1	·	1	·	1	·
Nn1c(SCC(=O)N2CCOCC2)nnc1C1CC1	2	26	0	83*	1	-1
Cc1ccc(NC(=O)COC(=O)CNC(=O)c2cccs2)cc1S(=O)(=O)N1CCOCC1	·	·	0	·	-1	·
CC(=O)c1ccc2c(c1)c(C#N)c1ccccc1[n+]2[O-]	·	-5	0	6	3	-4
CCOC(=O)C(=Cc1ccc(Br)cc1)C(=O)OCC	·	113	-1	148*	-1	6
O=C(N/N=C/c1ccccn1)c1cc(C2CC2)nc2ccccc12	8	-6	-1	-5	1	0
COc1ccc(C2C3=C(CCCC3=O)N(CC(=O)O)C3=C2C(=O)CCC3)cc1Cl	0	30	1	77*	1	-1
COc1ccccc1N/C=C(\C#N)c1nc2ccccc2[nH]1	70*	2	0	-4	4	5
CN1C(=O)S/C(=C\c2ccccc2OCc2ccc(C(=O)O)cc2)C1=O	-1	4	-1	3	2	3
Cc1ccccc1OCCOC(=O)c1cc(S(=O)(=O)N2CCOCC2)ccc1C	·	·	1	·	5	·
SMILES	AHR act	HSF1 inh	DAX1 inh	HSF1 activator	GAA850 FXN act	HSP90 refold inh
CNC(=O)CSc1nc2sccc2c(=O)n1-c1ccccc1	5	-9	4.6*	12	2	-2
COc1cc(C(=O)OCc2nc3ccsc3c(=O)[nH]2)c([N+](=O)[O-])cc1OC	0	-1	1	1	-1	·
O=C(O)c1cc(N/N=C/c2ccc(OCc3ccccc3)cc2)ccc1Cl	16	9	0	13	5	12
CC(C)C(C)N(Cc1ccc(C(=O)O)cc1)C(=O)c1ccc2ccccc2n1 (stereo not given)	-2	18	3	58*	1	·
O=C(OCn1ncc(Cl)c(Cl)c1=O)c1ccccc1Cl	4	-95*	-2	-95	-13	-2
C=CCn1c(COc2ccc(CC)cc2)nnc1SC/C(O)=C(\C#N)c1nc2ccccc2[nH]1	20	33	0	80*	-1	4
COc1cc(SC)ccc1C(=O)Nc1ccccc1	12	17	2	43	4	-2
CCOc1ccccc1C(=O)NC(C)c1ccc2c(c1)OCO2 (stereo not given)	52*	-1	-1	5	-2	1
CN(C)CCCNc1cc(C(C)(C)C)nc2c(-c3ccccc3)cnn12	2	-7	4.7*	-9	3	8
C/C(CC(=O)Nc1ccc(C)c(Cl)c1)=N\NC(=O)c1cccc(O)c1	0	32	0	45	1	-1
CCC(C)N1C(=O)S/C(=C/c2ccc(N3CCOCC3)cc2C)C1=O (stereo not given)	-4	-8	2	-3	0	4
Cc1cccc(NC(=O)c2nc[nH]c2C(=O)NC2CCN(C(=O)OC(C)(C)C)CC2)c1	1	·	1	·	-2	·
CC1(C)CC(=O)c2cnc(N3CCN(c4ccccc4)CC3)nc2C1	-1	-7	0	8	2	-2
O=C(CSc1n[nH]c(-c2ccncc2)n1)Nc1ccccc1Cl	2	-2	0	6	2	·
CC(=O)c1ccc(N2CCN(C(=O)c3cc(S(=O)(=O)N4CCOCC4)ccc3C)CC2)cc1	0	·	-1	·	-3	·
Cc1ccc(S(=O)(=O)N(C)c2ccccc2C(=O)NC2CCCC2)cc1	0	-72*	0	-76	-1	-1
O=C(C1=C[C@@H](C2CC2)C[C@@H](OCc2ccc(CO)cc2)O1)N1CCN(Cc2ccccc2)CC1	0	87	-1	104*	-1	2
COc1ccccc1NC(=O)Cn1cc(C(=O)C(=O)N2CCOCC2)c2ccccc21	4	-7	0	-7	-3	-5
COCC(C)n1c(SCC(=O)Nc2c(C)n(C)n(-c3ccccc3)c2=O)nc2ccccc2c1=O (stereo not given)	1	·	0	·	-3	·
O=C1C(=O)c2ccc(-c3ccccc3)cc2-c2ccccc21	4	-95*	0	-95	-3	-2
CCOC(=O)N1CCC(NC(=O)c2cccs2)CC1	1	25	0	67*	-1	0
CC1CCN(S(=O)(=O)c2ccc3c(c2)N(CC(=O)NCCCN2CC(C)CC(C)C2)C(=O)CS3)CC1 (stereo not given)	-1	0	1	3	6	-5
CC(C)N=C1NN=C(c2cccs2)CS1	17	9	2	19	4	0
Cc1oc(-c2cccc(Cl)c2)nc1CN1CCCC(C(=O)NCc2ccco2)C1 (stereo not given)	-1	4	-1	12	6	1
O=c1oc2ccccc2n1CCn1c2ccccc2c2nc3ccccc3nc21	22	-3	-1	6	-3	2
Cc1nc(/C=C/c2ccccc2)cc(/C=C/c2ccccc2)n1	10	-3	2	38	1	3
